From the supplement of paper PMC12669032
A number with no mark means an inactive call.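 The calls were made as follows: active = AUC reduced over 20% with Padj below 0.05 in at least 2 of 3 replicates; inactive = otherwise.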

Experiments:
Experiment in all cases: growth AUC relative to DMSO control (median of replicates) (fraction); higher = more growth (less inhibition), active = hit call of the paper
Conditions in all cases: 20 µM; 24 h
Akkermansia muciniphila = system: Akkermansia muciniphila
Procedure, shortened: (§1)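 Area under the growth curve was normalised to the plate median of solvent-only wells, or to row and column medians on the industrial chemical plate. Growth curves came from anaerobic gut bacterial monocultures in mGAM at 37 °C, seeded at OD600 0.05 with 20 µM compound (1% DMSO), and read at OD600 hourly for 24 h with the minimum OD set to 0. The value is the median of three biological replicates grown on separate days.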

Bacteroides caccae = system: Bacteroides caccae
Procedure, shortened: as §1

Bacteroides clarus = system: Bacteroides clarus
Procedure, shortened: as §1

Bacteroides dorei = system: Bacteroides dorei
Procedure, shortened: as §1

Bacteroides stercoris = system: Bacteroides stercoris
Procedure, shortened: as §1

[1] = system: Bacteroides thetaiotaomicron
Procedure, shortened: as §1

Bacteroides uniformis = system: Bacteroides uniformis
Procedure, shortened: as §1

[2] = system: Bifidobacterium longum subsp. longum
Procedure, shortened: as §1

Clostridium difficile = system: Clostridium difficile
Procedure, shortened: as §1

Collinsella aerofaciens = system: Collinsella aerofaciens
Procedure, shortened: as §1

Row | Compound | growth AUC (Akkermansia muciniphila) | growth AUC (Bacteroides caccae) | growth AUC (Bacteroides clarus) | growth AUC (Bacteroides dorei) | growth AUC (Bacteroides stercoris) | growth AUC [1] | growth AUC (Bacteroides uniformis) | growth AUC [2] | growth AUC (Clostridium difficile) | growth AUC (Collinsella aerofaciens)
1 | CNC(=O)Oc1cccc2c1OC(C)(C)C2O (stereo not given) | 1.07 | 1.01 | 1.04 | 1.02 | 1.06 | 1.01 | 0.998 | 0.967 | 1.03 | 1.01
2 | O=C(O)COc1cc(Cl)c(Cl)cc1Cl | 0.934 | 1.02 | 0.954 | 1.01 | 0.978 | 0.985 | 1.01 | 0.708 | 1.01 | 1.07
3 | CO/N=C(/C(=O)OC)c1ccccc1CO/N=C(\C)c1cccc(C(F)(F)F)c1 | 0.96 | 0.937 | 0.897 | 1.02 | 0.993 | 0.956 | 0.994 | 0.975 | 1.09 | 0.993
4 | COP(=S)(OC)Oc1c(Cl)cc(C)cc1Cl | 0.999 | 0.966 | 0.993 | 0.964 | 0.958 | 1.01 | 0.97 | 0.98 | 0.985 | 0.975
5 | COP(=S)(OC)Oc1cc(Cl)c(Cl)cc1Cl | 1.09 | 0.936 | 1.02 | 0.947 | 1.17 | 1.03 | 0.939 | 0.947 | 1.02 | 1.04
6 | N#CC(CCc1ccc(Cl)cc1)(Cn1cncn1)c1ccccc1 (stereo not given) | 1.02 | 0.967 | 0.961 | 0.952 | 0.941 | 0.94 | 0.873 | 0.978 | 0.957 | 0.968
7 | Cc1ccccc1CO[C@@H]1C[C@@]2(C(C)C)CC[C@]1(C)O2 (mixture of isomers) | 1.08 | 0.955 | 0.967 | 0.977 | 1.02 | 1.01 | 0.997 | 1.03 | 1.04 | 1.01
8 | CCO/N=C(\CC)C1=C(O)CC(c2c(C)cc(C)cc2C)CC1=O (stereo not given) | 1.1 | 0.821 | 1 | 0.999 | 0.97 | 0.986 | 0.962 | 1.05 | 0.969 | 0.943
9 | OC(c1ccc(Cl)cc1)(c1ccc(Cl)cc1)C(Cl)(Cl)Cl | 1.07 | 0.962 | 0.409 (active) | 0.954 | 0.0157 (active) | 0.379 (active) | 0.0202 (active) | 0.973 | 1.03 | 0.973
10 | CCNc1nc(Cl)nc(NC(C)(C)C)n1 | 1.01 | 0.987 | 0.977 | 0.978 | 0.996 | 0.967 | 1 | 1.01 | 0.977 | 0.971
11 | OC[C@@H](O)[C@H]1O[C@@H]2O[C@H](C(Cl)(Cl)Cl)O[C@@H]2[C@H]1O (mixture of isomers) | 0.979 | 1.02 | 0.978 | 1.04 | 0.952 | 1.01 | 1.04 | 0.969 | 1.03 | 0.975
12 | CCC1(C(=O)NC(C)c2ccc(Cl)cc2)C(C)C1(Cl)Cl (stereo not given) | 1.18 | 0.963 | 0.985 | 0.884 | 0.958 | 0.909 | 0.881 | 0.969 | 0.969 | 0.942
13 | CCOP(=S)(OCC)SCCSCC | 0.992 | 1.03 | 1.01 | 0.973 | 1.06 | 1.01 | 0.973 | 1.02 | 0.977 | 0.972
14 | CN(C)C(=S)[S-].CN(C)C(=S)[S-].[Zn+2] | 0.76 | 0.876 | 0.965 | 0.857 | 0.799 (active) | 0.694 (active) | 0.819 | 0.884 | 0.945 | 0.969
15 | COC(=O)C(C)(Cl)Cl | 0.86 | 0.984 | 1.01 | 1.02 | 1 | 1.04 | 0.968 | 1.02 | 1.01 | 1.01
16 | N#Cc1cc(I)c(O)c(I)c1 | 0.914 | 0.802 | 0.76 (active) | 0.776 | 0.939 | 0.919 | 0.799 (active) | 0.941 | 0.919 | 1.04
17 | COc1ncc(F)c2nc(S(=O)(=O)Nc3c(F)cccc3F)nn12 | 0.991 | 1.02 | 0.985 | 1.01 | 1.13 | 0.974 | 1 | 1.01 | 0.994 | 1.01
18 | C#CCOc1ccc(CCNC(=O)C(OCC#C)c2ccc(Cl)cc2)cc1OC (stereo not given) | 1.02 | 0.94 | 0.948 | 0.957 | 0.898 | 0.951 | 0.901 | 1.02 | 0.981 | 1
19 | COc1cc(OC)nc(NC(=O)NS(=O)(=O)c2ncccc2C(=O)N(C)C)n1 | 1 | 0.94 | 0.98 | 0.957 | 1.11 | 1.01 | 1.01 | 0.96 | 1 | 0.965
20 | COCc1c(F)c(F)c(COC(=O)[C@@H]2[C@@H](C=C(Cl)Cl)C2(C)C)c(F)c1F | 1.07 | 0.953 | 1.03 | 1.01 | 1.29 | 1.03 | 0.969 | 1.03 | 0.994 | 1
21 | CNC(=O)Oc1cc(C)c(S(C)=O)c(C)c1 (stereo not given) | 0.977 | 0.949 | 0.999 | 1 | 1.13 | 0.978 | 1.02 | 1.04 | 0.968 | 1.05
22 | N#Cc1nn(-c2c(Cl)cc(C(F)(F)F)cc2Cl)c(N)c1S(=O)(=O)C(F)(F)F | 1.09 | 0.823 | 0.966 | 0.961 | 1.16 | 0.996 | 0.961 | 0.936 | 0.866 | 1.03
23 | COCC(=O)N(c1c(C)cccc1C)[C@H](C)C(=O)OC | 0.94 | 1 | 1.04 | 1.04 | 1.06 | 1 | 1.02 | 1.1 | 1.02 | 1.04
24 | C[C@@H]1C[C@@H]([C@H](O)CC2CC(=O)NC(=O)C2)C(=O)[C@@H](C)C1 | 1.15 | 1.02 | 1.02 | 0.98 | 1.05 | 1.04 | 0.999 | 1.02 | 1.05 | 0.989
25 | CC(Cl)(Cl)C(=O)O | 0.869 | 1.05 | 1.02 | 1.02 | 1.02 | 1.01 | 1.02 | 0.983 | 0.999 | 1.02
26 | CCCCC(C#N)(Cn1cncn1)c1ccc(Cl)cc1 (stereo not given) | 1.04 | 1.02 | 0.952 | 0.98 | 0.861 | 0.984 | 0.975 | 1.04 | 0.985 | 0.959
27 | CCCCCCCCCCCCCN1CC(C)OC(C)C1 (stereo not given) | 0.931 | 0.969 | 1 | 1.01 | 1.03 | 0.993 | 0.982 | 0.908 | 0.923 | 0.941
28 | O=C1C[C@@H]2OCC=C3CN4CC[C@]56c7ccccc7N1[C@H]5[C@H]2[C@H]3C[C@H]46 | 0.985 | 0.968 | 0.998 | 0.93 | 0.898 | 0.964 | 1.01 | 1.09 | 0.972 | 0.942
